# Compounds without any hit were thinned out: in the full panel of roughly 83,000, 20% have a hit.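 Compound tested at a single concentration for 48 hours in 96-well plates; a percent growth value below 10 was scored as active.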 The source made the active and inactive calls.
# Tested on: HL-60(TB) leukemia
# Assay: NCI-60 one-dose screen, 48 h (100 = growth as untreated, 0 = no growth, -100 = all killed)
# Conditions: 10 µM unless noted
row,Compound,growth
1,Cc1[nH]c(/C=C2\C(=O)Nc3ccc(F)cc32)c(C)c1C(=O)NC[C@H](O)CN1CCOCC1,4.41% (active)
2,CC1(C)CC[C@]2(C(=O)OC(=O)[C@]34CCC(C)(C)C[C@@H]3C3=CC[C@@H]5[C@@]6(C)CCC(=O)C(C)(C)[C@@H]6CC[C@@]5(C)[C@]3(C)CC4)CC[C@]3(C)C(=CC[C@@H]4[C@@]5(C)CCC(=O)C(C)(C)[C@@H]5CC[C@]43C)[C@H]2C1,6.37% [100 µM] (active)
3,CCCCCC/C=C\CCCCCCCCOc1ccc(CCOP(=O)(O)OCC[N+](C)(C)C)cc1,-15.1% (active)
4,CCCCC/C(C)=N\NC(N)=S,96.5% (inactive)
5,O=C(N/N=C/c1ccccc1O)C(=O)Nc1ccc(F)cc1,29.6% (inactive)
6,C=CCOc1ccc(/C(O)=C2\C(=O)C(=O)N(c3nccs3)C2c2ccccc2F)cc1 (stereo not given),81.1% (inactive)
7,N=c1sc(Cc2cc(Cl)ccc2Cl)cn1CC(=O)c1ccccc1,29.6% (inactive)
8,COc1ccc([C@H]2c3cc(OC)c(OC)cc3C=C(C=O)C2CO)cc1OC (stereo not given in full),-13.9% (active)
9,COc1ccc2sc(-n3nc4nc5n(c(=O)c4c3N)-c3ccccc3Sc3ccccc3-5)nc2c1,66.6% (inactive)
10,CN1C(=O)/C(=C\c2c(Cl)cccc2Cl)c2ccccc21,80.9% (inactive)
11,O=C(CC(O)c1ccncc1)c1ccccc1 (stereo not given),100% (inactive)
12,Cc1nn(-c2ccccc2)c2nc(N)c(C3=NCCO3)nc12,102% (inactive)
13,Nc1c2c(nc3ccc(Cl)cc13)CC(c1ccccc1)CC2=O (stereo not given),11% (inactive)
14,CN(C)N1C(=O)c2c(Cl)c(Cl)c(Cl)c(Cl)c2C1=O,95.8% (inactive)
15,COc1cc2c(cc1OCCCN1CCN(c3ncnc4ccccc34)CC1)N=CC1CCCN1C2=O (stereo not given),-53.2% (active)
16,COc1ccc2c(c1)CC[C@@H]1[C@@H]2CC[C@]2(C)C3C(=CC(COC(C)=O)C4C(=O)N(c5ccc(Cl)cc5)C(=O)C43)C[C@@H]12 (stereo not given in full),88.4% (inactive)
17,C[C@@H]1N=C(c2ccc3ccccc3n2)Nc2nc3ccccn3c2C1=O,97.6% (inactive)
18,COC(=O)/C=C1\SC(=Nc2cccc(Cl)c2)N(CCc2c[nH]c3ccccc23)C1=O,-37.1% (active)
19,Cc1cc(C(O)(c2ccc(Nc3ccccc3)cc2)c2ccc(Nc3ccc(S(=O)(=O)O)cc3)cc2)ccc1N (stereo not given),-7.9% (active)
20,N#C/C(=N\Nc1ccc(Cl)cc1)C(=O)Nc1cc(-c2ccccc2)nn1-c1ccccc1,27.5% (inactive)
21,COc1ccc(-c2csc(NC(=O)CSc3nc(C)cc(=O)[nH]3)n2)cc1,106% (inactive)
22,COc1cc(C)cc2oc3oc(=O)c(C(=O)c4cc5cc(Br)ccc5o4)cc3c(=O)c12,103% (inactive)
23,CC[C@@H](C(=O)[C@@H](C)[C@@H](O)[C@H](C)[C@@H]1O[C@@H]([C@@H](CC)C(=O)O)CC[C@@H]1C)C1O[C@]2(C=CC(=O)[C@]3(CC[C@@](C)([C@H]4CC[C@](O)(CC)[C@H](C)O4)O3)O2)[C@H](C)C[C@@H]1C (stereo not given in full),-32.7% (active)
24,COc1ccc(NS(=O)(=O)c2ccc(C)cc2)c([N+](=O)[O-])c1,90.7% (inactive)
25,CC1(C)CC[C@]23CC[C@]4(C)[C@H](CC[C@@H]5[C@@]6(C)C/C(=C/c7cccnc7)C(=O)C(C)(C)[C@@H]6CC[C@]54C)[C@H]2[C@H]1OC3=O,-0.84% [100 µM] (active)

# Source: PubChem BioAssay (NCI)
